# Measurements from PubChem BioAssay (NCATS).
# Records with an inconclusive call do not appear. Where a call stands in place of a potency, no number is given. Active and inactive are the calls of the source. Unless noted, the call rests on the fitted dose curve; in most records, active means well fitted curve in the direction sought with a large enough effect; inconclusive means small, poorly fitted or top-dose-only effect, or another doubt; inactive means no such curve, though single readings can be large; an effect the other way counts as inactive or inconclusive.
# What was measured:
# [1] = qHTS for differential inhibitors of proliferation of Plasmodium falciparum line 7G8 (AID 1815);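 further: parasite growth measured after three days of incubation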
# [2] = NCATS anti-infectives library activity on the primary C. elegans qHTS viability assay (AID 1745855; calls by dose curve; further: potency means the concentration at half of the fitted maximal effect)
# Summary of the method: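 Titration-based screen in worms: eggs hatched overnight in M9, L1 larvae fed TOP10 capsules in S medium with compound, incubated 21 °C for 7 days; fluorescent objects gated by size and intensity at days 0, 3 and 7.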
# [3] = molecular target: Cytochrome P450 3A4 (Homo sapiens) (UniProt P08684); assay: qHTS for inhibitors of CYP3A4 against the NCATS DSHEA and TCM libraries (AID 1919971);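 further: inhibition lowers luminescence from luciferin made by CYP3A4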
# Summary of the method: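 Substances were tested against enzyme with a pro-luciferin substrate; minus-enzyme wells served as background. After NADPH-initiated oxidation (30-45 min, RT), light was generated with P450-Glo reagent.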
# [4] = molecular target: Cytochrome P450 1A2 (Homo sapiens) (UniProt P05177); assay: qHTS for inhibitors of CYPIA2 against the NCATS DSHEA and TCM libraries (AID 1919976); further: series mostly up to about 37 µM
# Summary of the method: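 Luminescence read-out: pro-luciferin converted to D-luciferin by CYP1A2, detected with P450-Glo reagent after 30 min RT. Enzyme plus substrate got compounds for 15 min RT; NADPH regeneration solution (final 1x) started a 30-45 min reaction, light-protected.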
# [5] = molecular target: Endonuclease 4 (Escherichia coli (strain K12)) (UniProt P0A6C1); assay: Counterscreen for APE1 Inhibitors: qHTS Validation Assay for Inhibitors of Endonuclease IV (AID 1708)
# Summary of the method: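 Measured as reaction progress, the fluorescence gain between first and third kinetic reads after adding 50 nM TAMRA/BHQ-2 THF duplex to 2 nM enzyme preincubated 15 min with compound; 2 mM MgCl2, pH 7.5.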
# [6] = molecular target: RecQ-like DNA helicase BLM (Homo sapiens) (UniProt P54132); assay: qHTS Validation Assay for Inhibitors of Bloom's syndrome helicase (BLM) (AID 2364)
# Summary of the method: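 BLM 50 nM in 25 mM Tris-HCl pH 8.0, 5 mM NaCl, 2 mM MgCl2, 1 mM DTT, 0.01% Tween-20, 2.5 ug/ml poly(dI-dC); 15 min cpd preinc, RT. Start: 200 nM forked DNA + 2 mM ATP (final). TAMRA read, 2 reads 2 h apart.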
# [7] = qHTS assay for small molecule antagonists of peroxisome proliferator-activated receptor delta signaling (AID 588535; active means well fitted inhibition curve with a large enough effect in the signal ratio, with a control signal flat, not every such curve was filed as active; the % refers to the signal ratio;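 on max response: cells co-treated with a PPAR-delta agonist as stimulator during compound exposure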); details: HEK293T PPARd-UAS-bla, beta-lactamase FRET ratio, 18 h; 460 nm channel
# Summary of the method: (§1)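 Compounds tested in titration on PPAR-delta-UAS-bla HEK293T cells grown in charcoal/dextran-stripped serum (2%); beta-lactamase activity read via CCF4 emission at 460 and 530 nm.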
# [8] = molecular target: Peroxisome proliferator-activated receptor delta (Homo sapiens) (UniProt Q03181); assay: as above
# Summary of the method: as §1
# [9] = molecular target: Peroxisome proliferator-activated receptor gamma (Homo sapiens) (UniProt P37231); assay: qHTS assay for small molecule agonists of peroxisome proliferator-activated receptor gamma signaling (AID 588536; active means well fitted curve in the direction sought with a large enough effect in the signal ratio, with a control signal flat, not every such curve was filed as active; the % refers to the signal ratio)
# Summary of the method: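 Using GeneBLAzer HEK293 cells, response was quantified by CCF4 fluorescence and normalized between basal DMSO (0%) and rosiglitazone 2 uM (100%); curves yielded half-maximal stimulation concentration and efficacy.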
# [10] = molecular target: Peroxisome proliferator-activated receptor gamma (Homo sapiens) (UniProt P37231); assay: qHTS assay for small molecule antagonists of peroxisome proliferator-activated receptor gamma signaling (AID 588537; active means well fitted inhibition curve with a large enough effect in the signal ratio, with a control signal flat, not every such curve was filed as active; the % refers to the signal ratio;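 further: reporter cells co-stimulated with 50 nM rosiglitazone agonist during compound treatment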)
# Summary of the method: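 HEK293 cells, PPAR-gamma-UAS-bla, 3000/well. Pre-incubation 6-6.5 h, 37 C. Compound titration with rosiglitazone 50 nM final, 16 h. CCF4 dye, 2 h RT, dual-emission fluorescence.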
# [11] = molecular target: Vitamin D3 receptor (Homo sapiens) (UniProt P11473); assay: qHTS assay for small molecule antagonists of vitamin D receptor signaling (AID 588541; calls by dose curve;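 further: receptor activated by calcitriol during compound treatment; series mostly up to about 77 µM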)
# Summary of the method: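 VDR-UAS-bla HEK293T cells (2000/well, 2% charcoal-stripped FBS) were treated with titrated compounds plus 1-alpha,25-dihydroxyvitamin D3 (50 nM or 3 nM final) for 16 h at 37 C. CCF4 beta-lactamase fluorescence was read; Hill fits gave IC50.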
# [12] = molecular target: Vitamin D3 receptor (Homo sapiens) (UniProt P11473); assay: qHTS assay for small molecule agonists of vitamin D receptor signaling (AID 588543; calls by dose curve)
# Summary of the method: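 GeneBLAzer VDR-UAS-bla HEK293T cells in 2% charcoal-stripped FBS medium were dosed with compound titrations for 16 h at 37 °C; CCF4 β-lactamase readout (405 nm ex, 460/530 nm em). EC50 and efficacy from Hill fits, normalized to 50 nM calcitriol (100%) and DMSO (0%).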
# [13] = molecular target: Thyroid hormone receptor beta (Homo sapiens) (UniProt P10828); assay: qHTS assay for small molecule agonists of thyroid hormone receptor beta signaling (AID 588545; calls by dose curve)
# Summary of the method: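 Stimulation of a TR-driven beta-lactamase reporter was quantified in GripTite HEK 293 cells. Compound series ran for 18 hrs; curves were normalized to T3 and DMSO controls and fitted to yield EC50.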
# [14] = qHTS assay for small molecule antagonists of retinoid X receptor alpha signaling (AID 588546; active means well fitted inhibition curve with a large enough effect in the signal ratio, with a control signal flat, not every such curve was filed as active; the % refers to the signal ratio;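 further: cells stimulated with 9-cis-retinoic acid as agonist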); details: HEK293T RXRa-UAS-bla, beta-lactamase ratio, antagonist mode; measured here: W530 green channel, cytotoxicity proxy
# Summary of the method: (§2)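 Beta-lactamase reporter inhibition, read as CCF4 fluorescence ratio (ex 405, em 460/530 nm) after 2 h at RT. HEK293T UAS-bla cells, 2500/well, were stimulated with 9-cis-RA at 500 or 100 nM final alongside test compound for 18 h at 37 C.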
# [15] = molecular target: Retinoic acid receptor RXR-alpha (Homo sapiens) (UniProt P19793); assay: as above; details: HEK293T RXRa-UAS-bla, beta-lactamase ratio, antagonist mode
# Summary of the method: as §2
# [16] = molecular target: Thyroid hormone receptor beta (Homo sapiens) (UniProt P10828); assay: qHTS assay for small molecule antagonists of thyroid hormone receptor beta signaling (AID 588547; active means well fitted inhibition curve with a large enough effect in the signal ratio, with a control signal flat, not every such curve was filed as active; the % refers to the signal ratio;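 further: cells stimulated with 0.4 nM T3 agonist during compound exposure; series mostly up to about 77 µM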); details: TR-UAS-bla HEK293, beta-lactamase ratio, antagonist mode, 18 h
# Summary of the method: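 TR-UAS-bla GripTite HEK293 cells in 2% charcoal/dextran FBS medium were preincubated 4 h at 37 C, given compound (0.59 nM to 92 uM) plus 0.4 nM T3 (final) for 18 h, then CCF4 for 2 h at RT; Hill fit gave IC50.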
# [17] = qHTS assay for small molecule activators of the p53 signaling pathway (AID 651743; active means well fitted activation curve with a large enough effect in the signal ratio, not every such curve was filed as active; the % refers to the signal ratio; further: series mostly up to about 92 µM); details: HCT-116 p53RE-bla, beta-lactamase FRET ratio, 16 h; stronger effect = higher value
# Summary of the method: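 Here HCT-116 cells with an integrated p53-responsive beta-lactamase gene were incubated with compounds (16 hours, 37 C) after a 5-hour plating period; beta-lactamase activity was detected as fluorescence intensity via B/G FRET substrate.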
# [18] = qHTS assay for environmental chemicals that activate the Aryl hydrocarbon Receptor (AhR) signaling pathway (AID 651777); details: 1A2-DRE human hepatoma cells, luciferase, 24 h; stronger effect = higher value; further: nearly all actives have a fitted effect of over 15% in size
# Summary of the method: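 Induction of CYP1A2 transcription through AhR is detected by luciferase in 1A2-DRE hepatoma cells. Compounds or DMSO act for 24 hr at 37 C before a 30 min One-Glo step at room temperature.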
# [19] = molecular target: Peroxisome proliferator-activated receptor alpha (Homo sapiens) (UniProt Q07869); assay: qHTS assay for small molecule agonists of the peroxisome proliferator-activated receptor alpha (PPARalpha) signaling pathway (AID 651778); details: PathHunter PPARalpha complementation, chemiluminescence, 6 h; stronger effect = higher value
# Summary of the method: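 Cells plated at 2,000/well and held overnight at 37 C, 5% CO2, then compound added by pin tool for 6 hr; after PathHunter detection reagent and 60 min at room temperature, chemiluminescence from enzyme complementation was read.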
# [20] = molecular target: Nuclear receptor subfamily 1 group I member 2 (Rattus norvegicus) (UniProt Q9R1A7); assay: qHTS assay for small molecule activators of the rat pregnane X receptor (rPXR) signaling pathway (AID 651751; call rule not given here); details: rPXR reporter cells, luciferase (One-Glo), 24 h
# Peroxisome proliferator-activated receptor gamma (Homo sapiens), sequence (P37231 whole entry, looked up): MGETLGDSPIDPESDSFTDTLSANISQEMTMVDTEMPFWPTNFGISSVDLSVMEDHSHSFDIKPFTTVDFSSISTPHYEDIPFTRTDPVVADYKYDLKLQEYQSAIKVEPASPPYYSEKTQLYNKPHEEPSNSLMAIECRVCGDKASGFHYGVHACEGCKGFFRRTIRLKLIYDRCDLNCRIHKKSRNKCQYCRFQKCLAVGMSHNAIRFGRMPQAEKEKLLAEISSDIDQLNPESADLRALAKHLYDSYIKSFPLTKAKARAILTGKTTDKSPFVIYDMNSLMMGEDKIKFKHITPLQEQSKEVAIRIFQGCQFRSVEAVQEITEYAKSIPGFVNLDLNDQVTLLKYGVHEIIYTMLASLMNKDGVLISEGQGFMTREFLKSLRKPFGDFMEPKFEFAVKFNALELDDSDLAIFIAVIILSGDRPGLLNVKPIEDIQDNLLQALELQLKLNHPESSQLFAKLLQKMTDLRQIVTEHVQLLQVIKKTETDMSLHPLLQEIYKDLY
# Vitamin D3 receptor (Homo sapiens), sequence (P11473 whole entry, looked up): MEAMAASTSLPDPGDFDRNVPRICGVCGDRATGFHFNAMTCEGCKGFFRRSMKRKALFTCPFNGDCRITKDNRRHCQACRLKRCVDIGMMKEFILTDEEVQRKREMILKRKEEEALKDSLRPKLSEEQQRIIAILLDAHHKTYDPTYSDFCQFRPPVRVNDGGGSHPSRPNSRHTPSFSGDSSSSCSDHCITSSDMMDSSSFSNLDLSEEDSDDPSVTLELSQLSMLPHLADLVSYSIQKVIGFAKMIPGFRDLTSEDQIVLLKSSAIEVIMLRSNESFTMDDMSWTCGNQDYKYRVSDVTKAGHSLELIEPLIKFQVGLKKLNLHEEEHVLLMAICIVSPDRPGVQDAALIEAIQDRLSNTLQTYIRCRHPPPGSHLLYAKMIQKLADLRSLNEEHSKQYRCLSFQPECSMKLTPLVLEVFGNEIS
# Thyroid hormone receptor beta (Homo sapiens), sequence (P10828 whole entry, looked up): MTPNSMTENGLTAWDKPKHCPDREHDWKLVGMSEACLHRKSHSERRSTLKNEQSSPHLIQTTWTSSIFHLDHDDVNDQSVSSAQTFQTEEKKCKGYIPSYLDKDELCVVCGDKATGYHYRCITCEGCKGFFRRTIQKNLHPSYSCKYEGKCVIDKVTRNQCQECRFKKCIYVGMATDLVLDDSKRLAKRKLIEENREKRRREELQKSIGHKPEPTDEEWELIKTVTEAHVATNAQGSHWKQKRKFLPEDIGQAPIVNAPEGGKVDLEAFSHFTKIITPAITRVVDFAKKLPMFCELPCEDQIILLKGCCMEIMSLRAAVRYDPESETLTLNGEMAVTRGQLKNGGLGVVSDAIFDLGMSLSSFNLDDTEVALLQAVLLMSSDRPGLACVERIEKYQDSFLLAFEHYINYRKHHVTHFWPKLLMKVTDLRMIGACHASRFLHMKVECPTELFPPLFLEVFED
# Retinoic acid receptor RXR-alpha (Homo sapiens), sequence (P19793 whole entry, looked up): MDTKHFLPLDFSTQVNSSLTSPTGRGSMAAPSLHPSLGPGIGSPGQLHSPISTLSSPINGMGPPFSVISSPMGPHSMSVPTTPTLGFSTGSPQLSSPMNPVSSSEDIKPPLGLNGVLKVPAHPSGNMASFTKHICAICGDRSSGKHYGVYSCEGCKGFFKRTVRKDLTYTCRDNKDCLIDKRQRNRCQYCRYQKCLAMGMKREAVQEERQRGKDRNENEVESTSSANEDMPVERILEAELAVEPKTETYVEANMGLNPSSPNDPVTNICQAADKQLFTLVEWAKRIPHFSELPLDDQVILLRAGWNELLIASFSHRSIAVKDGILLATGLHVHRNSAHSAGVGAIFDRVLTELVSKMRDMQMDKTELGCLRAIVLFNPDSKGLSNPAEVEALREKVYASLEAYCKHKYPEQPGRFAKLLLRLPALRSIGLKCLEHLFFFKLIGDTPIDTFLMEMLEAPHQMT
# RecQ-like DNA helicase BLM (Homo sapiens), sequence (P54132 whole entry, looked up): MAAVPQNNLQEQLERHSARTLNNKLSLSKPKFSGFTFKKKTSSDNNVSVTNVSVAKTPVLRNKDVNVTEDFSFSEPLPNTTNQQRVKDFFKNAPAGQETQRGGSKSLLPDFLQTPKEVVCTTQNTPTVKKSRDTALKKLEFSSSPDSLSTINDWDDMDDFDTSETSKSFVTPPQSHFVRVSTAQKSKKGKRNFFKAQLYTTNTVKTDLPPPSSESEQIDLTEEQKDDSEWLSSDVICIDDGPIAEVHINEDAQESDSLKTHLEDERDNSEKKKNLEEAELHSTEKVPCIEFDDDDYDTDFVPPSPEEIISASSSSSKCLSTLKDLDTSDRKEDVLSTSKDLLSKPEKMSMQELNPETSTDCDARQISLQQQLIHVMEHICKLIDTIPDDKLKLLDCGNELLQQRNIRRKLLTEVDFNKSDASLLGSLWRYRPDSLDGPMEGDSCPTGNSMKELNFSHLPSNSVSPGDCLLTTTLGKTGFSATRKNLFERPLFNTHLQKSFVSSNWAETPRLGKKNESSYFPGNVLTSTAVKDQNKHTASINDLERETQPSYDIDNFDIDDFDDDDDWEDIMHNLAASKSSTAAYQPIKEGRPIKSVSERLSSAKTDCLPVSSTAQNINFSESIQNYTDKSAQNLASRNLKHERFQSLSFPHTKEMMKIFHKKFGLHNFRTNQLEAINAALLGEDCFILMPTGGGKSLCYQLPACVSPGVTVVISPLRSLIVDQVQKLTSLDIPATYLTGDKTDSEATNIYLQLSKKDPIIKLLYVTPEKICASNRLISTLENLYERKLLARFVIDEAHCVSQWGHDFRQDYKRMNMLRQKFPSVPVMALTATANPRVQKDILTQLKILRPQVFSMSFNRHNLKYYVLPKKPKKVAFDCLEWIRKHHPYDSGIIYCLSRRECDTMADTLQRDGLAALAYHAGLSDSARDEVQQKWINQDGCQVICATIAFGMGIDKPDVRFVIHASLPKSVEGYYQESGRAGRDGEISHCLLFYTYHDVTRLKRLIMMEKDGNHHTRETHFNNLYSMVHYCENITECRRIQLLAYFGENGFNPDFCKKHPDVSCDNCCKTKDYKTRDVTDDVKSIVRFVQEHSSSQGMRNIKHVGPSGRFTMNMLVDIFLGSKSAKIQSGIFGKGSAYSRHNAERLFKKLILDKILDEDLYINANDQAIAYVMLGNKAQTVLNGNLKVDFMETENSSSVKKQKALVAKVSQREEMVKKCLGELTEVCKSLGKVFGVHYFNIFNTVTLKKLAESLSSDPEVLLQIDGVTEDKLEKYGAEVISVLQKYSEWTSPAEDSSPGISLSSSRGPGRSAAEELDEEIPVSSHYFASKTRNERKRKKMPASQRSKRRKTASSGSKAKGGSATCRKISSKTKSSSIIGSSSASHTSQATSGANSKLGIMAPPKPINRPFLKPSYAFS
# Cytochrome P450 1A2 (Homo sapiens), sequence (P05177 whole entry, looked up): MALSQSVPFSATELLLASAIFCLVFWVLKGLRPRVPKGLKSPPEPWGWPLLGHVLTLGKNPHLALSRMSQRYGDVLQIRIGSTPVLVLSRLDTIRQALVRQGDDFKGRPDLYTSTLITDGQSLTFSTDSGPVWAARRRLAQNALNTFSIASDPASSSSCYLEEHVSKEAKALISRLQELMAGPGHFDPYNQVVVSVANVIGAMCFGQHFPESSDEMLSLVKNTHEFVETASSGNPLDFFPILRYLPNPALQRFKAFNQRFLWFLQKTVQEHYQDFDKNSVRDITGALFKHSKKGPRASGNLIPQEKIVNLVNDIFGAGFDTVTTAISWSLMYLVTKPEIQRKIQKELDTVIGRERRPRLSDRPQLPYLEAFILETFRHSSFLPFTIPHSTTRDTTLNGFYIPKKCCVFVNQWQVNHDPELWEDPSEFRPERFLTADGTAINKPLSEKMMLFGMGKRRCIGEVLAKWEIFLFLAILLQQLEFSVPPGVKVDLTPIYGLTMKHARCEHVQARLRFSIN
# Peroxisome proliferator-activated receptor alpha (Homo sapiens), sequence (Q07869 whole entry, looked up): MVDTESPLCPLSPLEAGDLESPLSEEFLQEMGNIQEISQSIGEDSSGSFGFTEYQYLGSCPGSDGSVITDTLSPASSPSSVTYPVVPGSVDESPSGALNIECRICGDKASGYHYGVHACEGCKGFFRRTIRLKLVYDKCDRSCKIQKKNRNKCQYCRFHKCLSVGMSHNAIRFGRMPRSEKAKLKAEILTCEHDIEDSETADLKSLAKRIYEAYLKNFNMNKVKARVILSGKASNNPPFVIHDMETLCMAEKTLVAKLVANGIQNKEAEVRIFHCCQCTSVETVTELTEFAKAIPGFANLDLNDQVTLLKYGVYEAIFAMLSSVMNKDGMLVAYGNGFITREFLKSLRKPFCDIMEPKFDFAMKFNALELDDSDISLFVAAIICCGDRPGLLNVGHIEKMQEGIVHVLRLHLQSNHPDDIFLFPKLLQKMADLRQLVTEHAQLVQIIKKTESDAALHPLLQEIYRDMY
# Cytochrome P450 3A4 (Homo sapiens), sequence (P08684 whole entry, looked up): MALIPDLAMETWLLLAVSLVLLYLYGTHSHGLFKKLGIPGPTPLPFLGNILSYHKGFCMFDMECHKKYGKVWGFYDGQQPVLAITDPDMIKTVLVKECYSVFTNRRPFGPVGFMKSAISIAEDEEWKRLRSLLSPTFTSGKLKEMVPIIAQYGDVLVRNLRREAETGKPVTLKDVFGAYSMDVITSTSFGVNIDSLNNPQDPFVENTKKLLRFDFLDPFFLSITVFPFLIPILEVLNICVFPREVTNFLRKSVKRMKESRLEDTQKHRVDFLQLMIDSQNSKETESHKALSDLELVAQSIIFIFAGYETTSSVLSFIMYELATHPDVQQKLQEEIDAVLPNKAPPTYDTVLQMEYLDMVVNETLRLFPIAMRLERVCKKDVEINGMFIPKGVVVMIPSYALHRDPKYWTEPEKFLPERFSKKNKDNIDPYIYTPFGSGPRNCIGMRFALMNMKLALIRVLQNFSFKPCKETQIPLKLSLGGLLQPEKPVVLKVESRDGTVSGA
compound,measurement,setting,value
C[N+](C)(C)CCC(=O)c1cccc2ccccc12,Potency,[1],inactive
N#CC(=C(/N)Sc1ccccc1N)/C(C#N)=C(\N)Sc1ccccc1N,Potency,[2],5.15 µM (active)
CC/C=C\C/C=C\C/C=C\C/C=C\C/C=C\CCCCCC(=O)O,outcome,[3],inactive
same,outcome,[4],inactive
NCCNS(=O)(=O)c1cccc2cnccc12,Potency,[5],inactive
same,Potency,[6],inactive
CC(C)=CCC/C(C)=C/CC/C(C)=C/CO,max response,[7],-3.54%
same,outcome,[8],inactive
same,outcome,[9],inactive
same,outcome,[10],inactive
same,Potency,[11],inactive
same,outcome,[12],inactive
same,outcome,[13],inactive
same,max response,[14],-7.11%
same,max response,[15],5.64% (inactive)
same,activity change % (negative = inhibition),[16],1.19% (inactive)
same,activation,[17],1.11% (inactive)
same,activation,[18],1.51% (inactive)
same,max response,[19],2.41% (inactive)
same,max response,[20],-1.6% (inactive)
